Reference: PubChem BioAssay (NCATS)
Records with an inconclusive call do not appear. Active and inactive are the calls of the source. Calls follow the shape of the dose curve; as a rule, active = well fitted curve in the direction sought with a large enough effect; inconclusive = small, poorly fitted or top-dose-only effect, or another doubt; inactive = no such curve, though single readings can be large; an effect the other way counts as inactive or inconclusive.

What was measured:
[1] = MultiTox-Fluor Cytotoxicity Assay - LYMP1-002 - Live Cells (AID 955);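 also: cells exposed to compound for 16 hours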
Outline: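 Human lymphoblastoid LYMP1-002 cells, 2500/well, treated 16 h at 37 C in complete medium. Live-cell protease activity via GF-AFC fluorescence (Ex/Em 405/510) after 60 min reagent incubation; AC50 from Hill fits.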

[2] = MultiTox-Fluor Cytotoxicity Assay - LYMP1-003 - Dead Cells (AID 961);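 also: cells exposed to compound for 16 h at 37 °C; nearly all actives have a fitted effect of over 70% in size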
Outline: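 Human lymphoblastoid LYMP1-003 cells (2500/well) were treated with compounds for 16 hr at 37 C in complete medium. Dead-cell protease release was read by bis-AAF-R110 fluorescence (Ex/Em 485/520). AC50 came from Hill fits, normalized to DMSO and 15 uM tetraoctylammonium bromide.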

[3] = MultiTox-Fluor Cytotoxicity Assay - LYMP1-003 - Live Cells (AID 962);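 also: cells exposed to compound for 16 hours at 37 °C; cytotoxic hits lower the live-cell protease signal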
Outline: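 LYMP1-003 lymphoblastoid cells, 2500/well in complete medium, treated 16 h at 37 C; live-cell protease cleavage of GF-AFC read by fluorescence (Ex/Em 405/510) after 60 min reagent; AC50 from Hill fits of concentration-response.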

[4] = Cell Viability - LYMP1-003 - Assay at 24 hr (AID 963)
Outline: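 Human lymphoblastoid LYMP1-003 cells, 2500/well, treated 24 h at 37 C in complete medium. Viability read as intracellular ATP by CellTiter-Glo luminescence after 30 min at room temperature; AC50 from Hill-equation fits of qHTS concentration-response.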

[5] = Cell Viability - LYMP1-003 - Assay at 40 hr (AID 964); also: series mostly up to about 92 µM; nearly all actives have a fitted effect of over 60% in size
Outline: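 LYMP1-003 human lymphoblastoid cells, 2500/well, preincubated 5 h at 37 C, then treated with compound for 40 h at 37 C. Intracellular ATP read by CellTiter-Glo luminescence after 30 min at room temperature; AC50 from Hill-equation fits.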

[6] = Cell Viability - LYMP2-003 (AID 965);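 also: cells exposed to compounds for 24 h before reading; nearly all actives have a fitted effect of over 50% in size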
Outline: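 CellTiter-Glo luminescence (cellular ATP) after 24 h compound exposure at 37 C in complete medium; 2500 cells/well, 5 h settling beforehand. Concentration-response fitted to standard Hill equation for AC50. Tetraoctylammonium bromide served as positive control.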

[7] = Cell Viability - LYMP2-004 (AID 966); also: nearly all actives have a fitted effect of over 65% in size
Outline: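 Lymphoblastoid LYMP2-004 cells, 2500 per well, were preincubated for 5 hr and then treated with compound for 24 h at 37 C in complete medium. Viability was read as cellular ATP by CellTiter-Glo luminescence, and AC50 values were taken from Hill fits to concentration-response data.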

[8] = Cell Viability - LYMP2-005 (AID 967); also: series mostly up to about 92 µM
Outline: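 Steps: seed 2500 LYMP2-005 cells/well, incubate 5 h at 37 C, add compound, incubate 24 h at 37 C, add CellTiter-Glo, wait 30 min at RT, read luminescence. Concentration-response data fitted to Hill equation for AC50.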

[9] = Cell Viability - LYMP2-009 (AID 968); also: series mostly up to about 92 µM; nearly all actives have a fitted effect of over 55% in size
[10] = Cell Viability - LYMP2-011 (AID 969); also: nearly all actives have a fitted effect of over 60% in size
Outline: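 2500 cells/well in complete medium, compound-treated 24 h at 37 C. Viability read as intracellular ATP by CellTiter-Glo luminescence after 30 min at room temperature. AC50 from Hill fits of qHTS concentration-response data.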

[11] = Cell Viability - LYMP2-015 (AID 971); also: nearly all actives have a fitted effect of over 55% in size
Outline: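 LYMP2-015 human lymphoblastoid cells (2500/well) in complete medium, compound-treated 24 h at 37 C; viability read as cellular ATP by CellTiter-Glo luminescence after 30 min at room temperature. AC50 from Hill-equation fits of qHTS concentration-response data.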

[12] = Cell Viability - LYMP2-017 (AID 972); also: series mostly up to about 92 µM; nearly all actives have a fitted effect of over 55% in size
Outline: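 LYMP2-017 human lymphoblastoid cells (2500/well) settled 5 hr at 37 C, then exposed to compound 24 hr at 37 C in complete medium. Viability taken as intracellular ATP by CellTiter-Glo luminescence after 30 min at RT; AC50 from Hill fits.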

[13] = Cell Viability - LYMP2-019 (AID 973); also: nearly all actives have a fitted effect of over 55% in size
Outline: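 Human lymphoblastoid LYMP2-019 cells (2500/well) preincubated 5 h at 37 C, then treated 24 h at 37 C in complete medium. Viability by CellTiter-Glo ATP luminescence after 30 min at room temperature; AC50 from Hill fits.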

[14] = Cell Viability - LYMP2-021 (AID 974)
Outline: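 Human lymphoblastoid LYMP2-021 cells, 2500/well in complete medium, treated 24 hours at 37 C. Intracellular ATP by CellTiter-Glo luminescence (30 min, RT); AC50 from Hill fits of concentration-response.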

[15] = Cell Viability - LYMP2-023 (AID 975)
Outline: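 LYMP2-023 human lymphoblastoid cells, 2500/well, preincubated 5 hr at 37 C, then compound-treated 24 hr at 37 C in complete medium. CellTiter-Glo luminescence (ATP) after 30 min at room temperature; AC50 from Hill-equation fits; tetraoctylammonium bromide positive control.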

[16] = Cell Viability - LYMP2-025 (AID 976); also: series mostly up to about 92 µM
Outline: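 Human lymphoblastoid LYMP2-025 cells, 2500/well, exposed 24 h at 37 C in complete medium in 1536-well qHTS. Viability as cellular ATP by CellTiter-Glo luminescence; AC50 from Hill fits of concentration-response data.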

[17] = Cell Viability - LYMP2-002 (AID 977); also: series mostly up to about 92 µM
Outline: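 Luminescent ATP readout (CellTiter-Glo, 30 min room temperature) after 24 h compound exposure at 37 C of a human lymphoblastoid line, 2500 cells/well. AC50 values derived by standard Hill fitting of qHTS concentration-response data.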

[18] = Cell Viability - LYMP2-006 (AID 978); also: series mostly up to about 92 µM; nearly all actives have a fitted effect of over 60% in size
Outline: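 qHTS, 1536-well; 2500 cells/well, 5 hr 37 C; cpd 24 hr 37 C; CellTiter-Glo 30 min RT; luminescence. Tetraoctylammonium bromide pos. ctrl. AC50 via Hill eqn.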

[19] = Cell Viability - LYMP2-007 (AID 979);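 also: cells exposed to compound for 24 h before reading; nearly all actives have a fitted effect of over 60% in size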
Outline: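 Human lymphoblastoid LYMP2-007 cells (2500/well) preincubated 5 h at 37 C, then treated 24 h at 37 C in complete medium. Viability by CellTiter-Glo ATP luminescence after 30 min at room temperature; AC50 from Hill fits.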

[20] = Cell Viability - LYMP2-008 (AID 980); also: nearly all actives have a fitted effect of over 60% in size
Outline: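 LYMP2-008 lymphoblastoid cells (2500/well) plated 5 h, then treated 24 h at 37 C in complete medium. Viability read as intracellular ATP by CellTiter-Glo luminescence after 30 min at room temperature; AC50 from Hill fits.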

[21] = Cell Viability - LYMP2-010 (AID 981); also: nearly all actives have a fitted effect of over 55% in size
Outline: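 Human lymphoblastoid LYMP2-010 cells (2500/well) treated 24 h at 37 C in complete medium; viability read as intracellular ATP by CellTiter-Glo luminescence. AC50 from Hill fits of concentration-response data; tetraoctylammonium bromide positive control.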

[22] = Cell Viability - LYMP2-012 (AID 982)
[23] = Cell Viability - LYMP2-016 (AID 984); also: nearly all actives have a fitted effect of over 55% in size
Outline: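 qHTS, 1536-well: 2500 LYMP2-016 cells/well, 5 hr 37 C, compound added, 24 hr 37 C, CellTiter-Glo 30 min RT, luminescence. Tetraoctylammonium bromide positive control. AC50 via Hill fit.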

[24] = Cell Viability - LYMP2-018 (AID 985);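 also: compound exposure lasted 24 hr at 37 °C; nearly all actives have a fitted effect of over 50% in size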
Outline: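 Human lymphoblastoid LYMP2-018 cells, 2500/well, settled 5 hr at 37 C then exposed to compound 24 hr at 37 C; intracellular ATP measured by CellTiter-Glo luminescence. AC50 from Hill-equation concentration-response fits.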

[25] = Cell Viability - LYMP2-020 (AID 986)
Outline: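 Human lymphoblastoid LYMP2-020 cells (2500/well) preincubated 5 h at 37 C, then treated 24 h at 37 C. Viability measured as intracellular ATP by CellTiter-Glo luminescence after 30 min at room temperature; AC50 from Hill fits.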

[26] = Cell Viability - LYMP2-022 (AID 987); also: nearly all actives have a fitted effect of over 55% in size
Outline: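 LYMP2-022 lymphoblastoid cells (2500/well, complete medium) were treated with compounds for 24 hours at 37 C; intracellular ATP was then read by CellTiter-Glo luminescence after 30 min at room temperature. AC50 values were derived from Hill-equation fits.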

[27] = Cell Viability - LYMP2-024 (AID 988); also: nearly all actives have a fitted effect of over 60% in size
Outline: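 Human lymphoblastoid LYMP2-024 cells (2500/well) rested 5 hr, then treated with compound for 24 hr at 37 C in complete medium. Viability was measured as intracellular ATP by CellTiter-Glo luminescence. AC50 values came from Hill-equation fits.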

[28] = Cell Viability - LYMP2-026 (AID 989); also: nearly all actives have a fitted effect of over 50% in size
Outline: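 Human lymphoblastoid LYMP2-026 cells, 2500/well, exposed to compound 24 h at 37 C in complete medium. Viability as intracellular ATP by CellTiter-Glo luminescence; AC50 from Hill fits of qHTS concentration-response.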

[29] = Cell Viability - LYMP1-002 - Assay at 24 hr (AID 993)
Outline: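 Human lymphoblastoid LYMP1-002 cells (2500/well) treated 24 h at 37 °C; viability as intracellular ATP by CellTiter-Glo luminescence. Tetraoctylammonium bromide as positive control; AC50 from Hill-equation fits of qHTS concentration-response.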

Measured: Potency

CC12CCC(CC1=O)C2(C)C (centres undefined)
inactive: all assays above
